Source: PubChem BioAssay (Tox21)
Calls of active or inactive are those of the source. Calls come from the whole dose curve; as a rule, active = well fitted curve in the direction sought with a large enough effect in the repeat runs; inconclusive = weak or mixed curves; inactive = flat fitted curve, though single readings scatter.

assay: qHTS assay to test for compound auto fluorescence at 460 nm (blue) in HEK293 cell free culture (AID 720681); conditions: cell-free medium, autofluorescence 405/460 nm (blue); series mostly up to 91.3 µM; fluorescence, % of fluorescent control: at the top concentration
Text: U.S. Tox21 Program National Center for Advancing Translational Sciences [NCATS] NIH Chemical Genomics Center [NCGC] U.S. Environmental Protection Agency [EPA] National Institutes of Environmental Health Sciences [NIEHS] National Toxicology Program [NTP] U.S. Food and Drug Administration [FDA] Tox21 Assay Overview: Compound auto fluorescence often interferes with screening of the compound library against various biological targets and signaling pathways. Some of these compounds may have fluorophoric properties. Such properties may interfere with the assay outputs resulting in false positives and/or negatives. To decrease such complications and ensure the compound activities are relevant in terms of biological response, the Tox21 10K compound library was screened for auto fluorescence. From the fluorophores used as reporter signals in our screening assays, the auto fluorescence equivalencies of compounds against three fluorophores have been evaluated: Triamterene, Fluorescein and Rose Bengal sodium for blue, green and red fluorescence, respectively. The fluorescence intensities were measured using Excitation/Emission wavelengths at 405/460nm, 485/535nm and 540/590nm for blue, green and red labels, respectively. This assay includes the blue fluorescence data.
Tox21 Assay Protocol Summary: 5 uL of culture medium (DMEM containing 10% FBS) per well was dispensed into black wall/clear bottom 1536-well plates using a Multidrop Combi Dispenser (ThermoFisher Scientific, Waltham, MA). After 23 nL compound or DMSO vehicle was transferred into assay plate by a pintool work station (Kalypsys, San Diego, CA), fluorescence intensities in the assay plates were measured by an Envision (PerkinElmer, Shelton, CT) plate reader using three labels for measuring blue, green and red fluorescence at […] 460, 535 and 590nm respectively.
% is set by controls: 0 for no effect and ±100 for the full control effect.

| Compound | fluorescence, % of fluorescent control | outcome |
| --- | --- | --- |
| CCOP(=O)(SC(C)CC)N1CCSC1=O (stereo not given) | 0.0211% (inactive) | – |
| Nc1ccccc1C(=O)OCCc1ccccc1 | – | inactive |
| CCSCc1ccccc1OC(=O)NC | -0.0282% (inactive) | – |
| CCCC1CCCCN1 (stereo not given) | -0.0593% [at 46 µM] (inactive) | – |
| Nc1c(Br)cc(Br)c2c1C(=O)c1ccccc1C2=O | -0.168% [at 18.6 µM] (inactive) | – |
| CN(C)C(=O)Nc1cccc(OC(=O)NC(C)(C)C)c1 | 0.127% (inactive) | – |
| O=CC=O | – | inactive |
| Cc1ncc(C[n+]2csc(CCO)c2C)c(N)n1 | – | inactive |
| CCCCC#N | -0.0352% (inactive) | – |
| CNC(=O)Oc1cccc(N=CN(C)C)c1 | 0.0409% (inactive) | – |
| C#C[C@]1(O)CC[C@H]2[C@@H]3CCC4=CC(=O)CCC4=C3C=C[C@@]21CC | 6.07% [at 46 µM] (inactive) | – |
| N#CC(C#N)=C(C#N)C#N | -0.012% [at 95.7 µM] (inactive) | – |
| [Cl-].[Cl-].[Hg+2] | – | inactive |
| COc1cc(C[C@@H](C)N)c(OC)cc1Br | -0.0309% [at 95.7 µM] (inactive) | – |
| CCN(C(C)=O)c1cccc(-c2ccnc3c(C#N)cnn23)c1 | 2.11% [at 46 µM] (inactive) | – |
| CN(C1CCCCC1)C1CCCCC1 | -0.0158% (inactive) | – |
| CCCN(CCC)c1c([N+](=O)[O-])cc(C(C)C)cc1[N+](=O)[O-] | – | inactive |
| C=C(C)C(=O)OCCCCOC(=O)C(=C)C | 0.0028% (inactive) | – |
| O=C(N/N=C/c1ccc([N+](=O)[O-])o1)c1cc([N+](=O)[O-])cc([N+](=O)[O-])c1O | -0.74% [at 46 µM] (inactive) | – |
| CC(C)(C)N(NC(=O)c1ccc(Cl)cc1)C(=O)c1ccccc1 | 0.0763% (inactive) | – |

| Compound | fluorescence, % of fluorescent control | outcome |
| --- | --- | --- |
| CC(C)(C#N)C(C)(C)C#N | -0.0267% [at 95.7 µM] (inactive) | – |
| CCCSP(=S)(OCC)Oc1ccc(SC)cc1 (stereo not given) | -0.058% (inactive) | – |
| N#CC(C#N)=Cc1ccc(O)c(O)c1 | 0.445% [at 46 µM] (inactive) | – |
| Cc1nnc(-c2ccccc2)c(=O)n1N | -0.106% (inactive) | – |
| CON(C)C(=O)Nc1ccc(Cl)cc1 | 0.0399% (inactive) | – |
| CN1CC[C@]23c4c5ccc(O)c4O[C@H]2[C@@H](O)CC[C@H]3[C@H]1C5 | -0.0497% (inactive) | – |
| CC(C)(C)OOC(C)(C)CCC(C)(C)OOC(C)(C)C | -0.281% (inactive) | – |
| NC(=S)c1c(Cl)cccc1Cl | -0.0436% (inactive) | – |
| CC(Cl)C(=O)O (stereo not given) | -0.0561% [at 95.7 µM] (inactive) | – |
| O=C(O)C(F)(F)C(F)(F)C(F)(F)C(F)(F)C(F)(F)F | -0.0716% (inactive) | – |
| O=C(NCNC(=O)NC1C(=O)NC(=O)N1CO)NC1C(=O)NC(=O)N1CO (stereo not given) | – | inactive |
| COP(=O)(OC)OC(Br)C(Cl)(Cl)Br (stereo not given) | – | inactive |
| CC1(C)CC(=O)CC(C)(C)N1[O] | -0.0367% (inactive) | – |
| C[CH2][Hg][S]c1ccccc1C(=O)O | – | inactive |
| C=CCSSCC=C | 0.0319% (inactive) | – |
| C1CCNCC1 | 0.152% [at 95.7 µM] (inactive) | – |
| CN[C@@H](C)[C@H](O)c1ccccc1 | 0.0477% [at 46 µM] (inactive) | – |
| COc1ccc(C(=O)c2c(C)n(CCN3CCOCC3)c3ccccc23)cc1 | -0.0105% [at 46 µM] (inactive) | – |
| Cc1ccc2c(C)cccc2c1 | -0.26% (inactive) | – |
| CCc1ccccc1N | 0.0557% (inactive) | – |
